Screens: PubChem BioAssay, National Center for Advancing Translational Sciences (NCATS)
Cruzain inh noDet: blocks cruzain activity in detergent-free assay; P25779; Potency, µM, most hits filed as inhibitors; actives 2.3% (n = 200,000); purified cruzain, Z-FR-AMC fluorescence, no detergent; also: nearly all actives have a fitted effect of over 40% in size
Target sequence (P25779 123-467 limits assumed): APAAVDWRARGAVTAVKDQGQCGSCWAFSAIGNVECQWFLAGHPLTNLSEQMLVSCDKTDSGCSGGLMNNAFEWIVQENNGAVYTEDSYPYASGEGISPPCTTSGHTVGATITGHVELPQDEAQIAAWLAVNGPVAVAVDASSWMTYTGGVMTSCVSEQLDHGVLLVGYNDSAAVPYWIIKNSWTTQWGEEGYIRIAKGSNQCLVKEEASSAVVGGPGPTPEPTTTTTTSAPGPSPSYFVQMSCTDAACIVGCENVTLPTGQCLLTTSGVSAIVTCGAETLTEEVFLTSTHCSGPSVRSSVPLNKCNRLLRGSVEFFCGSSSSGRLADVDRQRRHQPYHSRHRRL
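Purified cruzain at 1.5 nM, pre-incubated 15 min with compound at room temperature in 100 mM sodium acetate pH 5.5, 5 mM DTT, 0.00005% Triton X-100. Reaction started with 2 uM Z-FR-AMC; AMC fluorescence increase over 60 s gives rate.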
Cruzain Triton: inhibitors of Trypanosoma cruzi cruzain with detergent. actives 0.43% (n = 200,000). P25779. Potency, µM, hits mostly inhibitors. purified cruzain, Z-FR-AMC fluorescence, 0.01% Triton; also: nearly all actives have a fitted effect of over 40% in size
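15 min RT preincubation of 1.5 nM cruzain with compound, then 2 uM Z-FR-AMC added; kinetic AMC fluorescence, 60 s delta. Triton X-100 0.01%, pH 5.5.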
Of the large screens only hits and unclear results are named; the others gave an inactive call. A selection: hits, their analogues and other compounds. The true share with any hit is near 2.4%. Calls follow the shape of the dose curve; as a rule, active = well fitted curve in the direction sought with a large enough effect; inconclusive = small, poorly fitted or top-dose-only effect, or another doubt; inactive = no such curve, though single readings can be large; an effect the other way counts as inactive or inconclusive.

CCc1ccc(NC(=O)Cn2nc(C(F)(F)F)c3c2CCC3)cc1	none
C[C@@H](N)/C(N)=N/O	none
O=C(NCc1ccco1)c1ccc2c(=O)n(CCC3=CCCCC3)c(=O)[nH]c2c1	Cruzain inh noDet 15.8µM
Cc1ccc(-n2ncc3c(NCc4ccccc4)ncnc32)cc1	none
CCc1ccc(NC(=O)N(Cc2ccco2)C(C)c2cccs2)cc1 (stereo not given)	none
CCc1ccc(NC(=O)Cn2c(=O)n(Cc3ccco3)c(=O)c3cccnc32)cc1	none
COCCNC(=O)C1(C)C=CCN1C(C)=O (stereo not given)	none
O=C(O)c1cc2c(s1)-c1ccccc1CC2	none
Cc1cccc(C)c1OCC(=O)NCC1(N2CCOCC2)CCCCC1	none
O=C(O)c1cc2c(s1)-c1ccccc1OC2	Cruzain inh noDet 25µM, Cruzain Triton inconclusive
Cc1oc2c(cc(NS(=O)(=O)c3ccc(Br)cc3)c3ccccc32)c1C(=O)OCc1ccccc1	none
Cc1ccc2nc(NC(=O)C3CCN(S(=O)(=O)c4cccc5nsnc45)CC3)sc2c1	Cruzain inh noDet inconclusive
CCc1ccc(CNc2ccc(O)cc2)cc1	Cruzain inh noDet 32µM
OC[C@@H](O)[C@@H](O)[C@@H](O)[C@@H](O)c1nc2ccc(Cl)cc2[nH]1	none
CCCSCCCNC(=O)CN1C(=O)COc2ccc(S(=O)(=O)N3CCC(C)CC3)cc21	none
CCOC(=O)c1cc(-c2ccccc2)n(CC(=O)Nc2cccc(OC)c2)c1C	none
Cc1cc(Cl)ccc1OCC(=O)Nn1c(C)ccc1C	Cruzain inh noDet 2.51µM
Cc1nnc(NC(=O)c2ccc(-c3cccc(C(F)(F)F)c3)o2)s1	Cruzain inh noDet 12.6µM
COc1ccc(CCNc2ccncn2)cc1OC	none
CCN(C(=O)Cn1c(=O)oc2cc(S(=O)(=O)N3CCCCCC3)ccc21)c1cccc(C)c1	none
Cc1ccc(-n2c(C)cc(-c3csc(N)n3)c2C)cc1	Cruzain inh noDet 25µM
Cc1cc(Br)ccc1NC(=O)c1cc2c(=O)n(C)c3cc(Cl)ccc3c2s1	none
Cc1ccc2ncc(C(=O)c3ccc(C)c(C)c3)c(S(=O)(=O)c3ccccc3)c2c1	none
CCSc1ccccc1C(=O)Nc1ccc(-c2nc3ccccc3s2)c(O)c1	Cruzain inh noDet 7.94µM
Cc1cc(C)c(NC(=O)C(C)Sc2nc3ccc(N4C(=O)c5ccccc5C4=O)cc3s2)c(C)c1 (stereo not given)	Cruzain inh noDet 6.3µM
Cc1cc(OCC(=O)N(C)C)c2c(-c3ccccc3)cc(=O)oc2c1	none
Cc1cc(-c2csc(N)n2)c(C)n1C	Cruzain inh noDet inconclusive
NC(=O)c1c(N)sc2c1CCCCC2	Cruzain inh noDet 25µM
Cc1ccccc1OCC(=O)Nc1ccc2c(c1)Cc1ccccc1-2	Cruzain inh noDet inconclusive
COc1ccccc1C(=O)Nc1ccc2c(c1)nc(CCNC(C)=O)n2C	none
Nc1nc(Nc2cccc(F)c2)nc2ccccc12	Cruzain inh noDet 16µM, Cruzain Triton inconclusive
CCCC(=O)NC(NC(=S)Nc1ccc(N=Nc2ccccc2)cc1)C(Cl)(Cl)Cl (stereo not given)	none
COc1ccc(S(=O)(=O)N2CCC(c3nc4ccccc4s3)CC2)cc1OC	none
COc1ccc(NC(=O)CSc2nc(-c3ccccc3)[nH]c2-c2ccccc2)cc1OC	none
Cc1ccc(/C=N/NC(=O)c2cc3c(ccc4ccccc43)o2)cc1[N+](=O)[O-]	Cruzain inh noDet 6.31µM
C[C@H](NC(=O)/C(C#N)=C/c1ccc(O)c(O)c1)c1ccccc1	none
CC(C)n1nc(C(=O)Nc2nnc(SCc3c(Cl)cccc3Cl)s2)c2ccccc2c1=O	Cruzain inh noDet 13µM
Cc1ccc(/C=C(\C#N)C(=O)Nc2cccc(Br)c2)o1	Cruzain inh noDet 12.6µM
O=C(O)/C=C\c1c2ccc(=O)c(O)c-2oc2c(O)c(O)ccc12	none
COc1ccc(C(=O)c2sc(Nc3cccc(OC)c3)c(C(=O)Nc3cccc(C)c3C)c2N)cc1	Cruzain inh noDet 6.31µM
COc1cc2c(=O)c(C(=O)c3ccc(C)c(C)c3)cn(Cc3ccccc3F)c2cc1OC	Cruzain inh noDet inconclusive
O=C(Nc1ccc(Br)cc1F)c1ccc2nc(CCc3ccccc3)oc2c1	none
COCCn1c(=O)c(C)nc2cncnc21	none
COc1ccc(NC(=O)c2cc(-c3ccc(F)cc3)no2)cc1OC	none
CC1CCc2c(sc(NC(=O)Cn3nc(C(F)(F)F)c4c3CCCCC4)c2C#N)C1 (stereo not given)	Cruzain inh noDet 20µM
CCc1ccccc1NC(=O)C(=O)NCC(c1cccnc1)N1CCN(c2ccccc2F)CC1 (stereo not given)	none
COc1cc2nc(NCCc3ccc(Cl)cc3)n3nc(-c4ccccc4)nc3c2cc1OC	none
CC(=O)N1CC[n+]2c(-c3ccc(Cl)cc3)csc21	Cruzain Triton inconclusive
C[N+](C)(C)CC(=O)N/N=C\c1ccncc1	none
O=C(Nc1c(C(=O)N2CCN(c3ccccc3F)CC2)oc2ccccc12)c1ccccc1F	Cruzain inh noDet 20µM
C=CC1=C(C(=O)O)N2C(=O)C(NC(=O)/C(=N\O)c3csc(N)n3)C2SC1 (stereo not given)	none
Cc1ccn2cc(CCNS(=O)(=O)c3ccc4c(c3)OCCO4)nc2c1	none
COc1ccc(CCNC(=O)c2ccc3c(c2)N(Cc2c(F)cccc2Cl)C(=O)CS3)cc1OC	none
O=C(CC1S/C(=N/N=C/C=C/c2ccccc2)NC1=O)Nc1ccc(Cl)c(Cl)c1 (stereo not given)	Cruzain inh noDet 6.3µM
O=C(CCC1N=C2c3ccccc3N=C(SCC(=O)Nc3ccccc3F)N2C1=O)NCc1ccco1 (stereo not given)	none
O=C(O)[C@@H]1[C@@H](C(=O)NCc2ccncc2)[C@@H]2C=C[C@@H]1O2	none
CCOc1ccc(OCC(=O)NCCc2nc3ccccc3[nH]2)cc1	Cruzain inh noDet 0.79µM, Cruzain Triton 5µM
CN(C(=O)c1ccc2c(c1)N(Cc1ccccc1F)C(=O)c1ccccc1S2(=O)=O)C1CCCCC1	none
O=C(O)c1ccccc1NCn1c(=S)sc2ccccc21	none
CCCCC(=O)Nc1ccc(NC(=O)c2ccc([N+](=O)[O-])cc2)cc1OC	none
c1ccc(-c2ccc(-c3ccc(C4=NCCN4)cc3)o2)cc1	none
CC(CNC(=O)C(C)(C)C)NC(=O)C(C)(C)C (stereo not given)	Cruzain inh noDet 5.01µM
CCc1nn2c(=O)cc(COC(=O)c3ccccc3NC(=O)c3cccs3)nc2s1	none
CC(=O)Oc1ccc(C(=O)[C@H]2[C@H]3C(=O)N(c4cccc5ccccc45)C(=O)[C@H]3[C@@H]3C=CC=NN32)cc1	none
COc1ccccc1OCCn1c(NC(=O)c2ccc(Cl)cc2)nc2ccccc21	none
COc1ccccc1CC(=O)Nc1ccc(-c2noc(COc3ccc(Cl)c(C)c3)n2)cc1	Cruzain inh noDet 25µM
Cc1cc(C)c2sc(NNC(=O)c3ccc(S(=O)(=O)N4CCc5ccccc5C4)cc3)nc2c1	Cruzain inh noDet 6.3µM
Cc1ccccc1NC(=O)CSc1nc2c(oc3ccccc32)c(=O)n1Cc1ccco1	none
COCOc1ccc(OC)cc1C(=O)/C=C/c1ccc(OC)c(Br)c1	none
COc1ccc(Cn2nnnc2C(c2cccs2)N2CCN(c3ccc([N+](=O)[O-])cc3)CC2)cc1 (stereo not given)	Cruzain inh noDet 31.6µM
O=C(N/N=C\c1ccc(-c2ccccc2[N+](=O)[O-])o1)C1COc2ccccc2O1 (stereo not given)	Cruzain inh noDet inconclusive
C[Si](C)(c1ccc(C(=O)O)cc1)c1ccc(C(=O)O)cc1	none
CCOC(=O)c1c(/N=C/c2c(O)n(-c3ccccc3F)c(=S)[nH]c2=O)sc2c1CCCC2	Cruzain inh noDet 16µM
CC(C)C(NC(=O)c1ccccc1Cl)C(=O)OCc1nc2scc(-c3ccccc3Cl)c2c(=O)[nH]1 (stereo not given)	Cruzain inh noDet 25µM
Cc1ccc(S(=O)(=O)O[C@@H]2[C@H]([C@@H]3COC(C)(C)O3)O[C@H]3OC(C)(C)O[C@@H]32)cc1	none
Cc1ccccc1CNC(=O)c1ccc2[nH]c(C)c(C)c2c1	Cruzain inh noDet inconclusive
N#Cc1ccc(-c2csc(NC(=O)c3ccc(S(=O)(=O)N4CCc5ccccc5C4)cc3)n2)cc1	Cruzain inh noDet 6.3µM
